# CYP2C19 inh: blocks human cytochrome P450 2C19. P33261. CYP2C19 Supersomes, luciferin-H EGE luminescence, 30 min. inhibition, % at 5 µM. actives 21% (n = 96,000). AID 778;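 active = CYP2C19 inhibition above a set limit at 5 µM in the primary screen, cut at about 50% in these data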;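 note: plate controls were negative control wells for no effect and 2.5 mM tranylcypromine positive control for full effect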
# CYP2C19 activ: activators of human cytochrome P450 2C19. activation factor at 5 µM. P33261. recombinant CYP2C19, luciferin-H EGE luminescence; stronger effect = higher value; 0 = fully inhibited enzyme, 1 = untreated enzyme. 96,000 tested, under 10 active;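 active = activation factor of at least 2 at 5 µM in the primary screen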;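 note: 0 = wells with 2.5 mM tranylcypromine and 1 = vehicle-only wells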
# CYP2C9 inhib: inhibitors of human CYP2C9 | P11712 | CYP2C9 Supersomes, luciferin-H conversion, luminescence | inhibition, % at 5 µM | actives 20% (n = 96,000) | AID 777;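 active = blocking of liver enzyme CYP2C9 beyond about 50% at 5 µM, limit read from the data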
# Target sequence (P11712 whole entry, looked up): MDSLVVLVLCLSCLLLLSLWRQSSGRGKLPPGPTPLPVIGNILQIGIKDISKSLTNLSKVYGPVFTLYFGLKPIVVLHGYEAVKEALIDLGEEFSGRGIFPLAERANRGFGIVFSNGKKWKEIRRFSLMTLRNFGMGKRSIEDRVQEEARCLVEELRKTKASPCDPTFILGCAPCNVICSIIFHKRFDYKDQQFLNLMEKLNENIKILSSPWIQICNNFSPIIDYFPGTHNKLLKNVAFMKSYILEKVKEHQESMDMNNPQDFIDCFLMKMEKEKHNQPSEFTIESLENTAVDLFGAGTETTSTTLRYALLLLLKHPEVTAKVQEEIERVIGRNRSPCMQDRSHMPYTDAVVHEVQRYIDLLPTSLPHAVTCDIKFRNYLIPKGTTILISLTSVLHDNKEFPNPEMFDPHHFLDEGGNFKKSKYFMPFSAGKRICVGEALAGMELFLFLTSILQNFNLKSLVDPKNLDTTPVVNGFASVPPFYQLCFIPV
# sEH inhibitor: soluble epoxide hydrolase (human) inhibition. AID 707. recombinant human sEH enzymatic activity assay. inhibition, % at 2 µM. actives 0.34% (n = 91,000); in the data active = inhibition above about 80%
# CYP2C9 act: activators of human CYP2C9. P11712. recombinant CYP2C9, luciferin-H conversion, luminescence; stronger effect = higher value; factor 1 = untreated enzyme, 0 = blocked. activation factor at 5 µM. actives 1.4% (n = 96,000);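 active = activation factor of 2 or more for CYP2C9 at a 5 µM dose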;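 note: 0 = sulfaphenazole-blocked wells and 1 = vehicle-only wells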
# sEH act: increases human soluble epoxide hydrolase activity; P34913; purified human sEH enzymatic activity, activator screen; activation, % at 2 µM; actives 0.04% (n = 91,000); in the data active = activation above about 37%
# Numbers without * were called inactive; nt = no result given. An excerpt weighted towards active compounds, which were near 27% of everything screened.
SMILES,CYP2C19 inh,CYP2C19 activ,CYP2C9 inhib,sEH inhibitor,CYP2C9 act,sEH act
CCc1nc(SCC(=O)Nc2sc(C)c(C)c2C(=O)OC)c2ccccc2n1,14.5,0.9,54.3*,6.3,0.5,-6.1
NCCc1nnc(SCc2c(F)cccc2Cl)o1,61.6*,0.4,53.4*,-11.1,0.5,9.2
COc1ccc(C(C(C(=O)c2ccco2)N2CCOCC2)N2CCOCC2)cc1 (stereo unspecified),-2.4,1,0.0,3.1,1,-3.1
Cc1cccc(C(=O)Oc2ccccc2-c2nnco2)c1,2.0,1,-15.0,-7.4,1.1,8.4
O=C(c1cccs1)N1CCN(Cc2ccncc2)CC1,88.2*,0.1,74.4*,-2.0,0.3,-0.4
CCN1CCN(c2nc3c(c(=O)[nH]c(=O)n3C)n2CCSc2nc3ccccc3s2)CC1,6.9,0.9,36.7,2.5,0.6,-0.8
Cc1c(NC(=O)c2cccc(NC(=O)c3ccco3)c2)cccc1C(=O)O,-2.5,1,-15.4,2.5,1.2,0.3
O=C1CC(c2ccc(F)cc2)Cc2nc(N3CCOCC3)ncc21 (stereo unspecified),77.2*,0.2,25.0,-1.9,0.8,6.3
CCN(CC)c1ccc(NC(=O)c2ccccc2F)cc1,19.9,0.8,-200.0,16.8,3*,-15.5
Nc1nn(S(=O)(=O)c2cccc3nsnc23)cc1-c1ccc(Br)cc1,99.8*,0,99.6*,-18.8,0,19.4
COc1ccc(-c2nc3nc(C)cc(C)n3n2)cc1,4.5,1,-1.9,3.3,1,0.4
Cc1nc(SCc2c(F)cccc2Cl)n[nH]1,3.7,1,-22.3,5.3,1.2,-2.8
Cc1cc(C)c(C)c(S(=O)(=O)NCC(=O)N2CCCC2)c1C,77.9*,0.2,-34.0,0.3,1.3,-0.4
CC1(C(=O)NC2CCCCC2)CCC(=O)N1Cc1cccs1 (stereo unspecified),17.6,0.8,-45.8,-16.6,1.5,16.5
CC1CCCCC1NC(=O)C1CCN(S(=O)(=O)c2cccc3nsnc23)CC1 (stereo unspecified),-25.0,1.3,-76.0,-1.2,1.8,-1.6
CCCCNCc1cc(Cl)c(OCCC)c(OCC)c1,68.0*,0.3,35.1,6.9,0.6,-6.1
CCCn1c2c(c(O)c(C(=O)Nc3ccccc3)c1=O)CCCC2,13.4,0.9,75.9*,0.3,0.2,-1.6
COC(=O)c1ccccc1N1C(=O)[C@@H]2C(c3ccc(Br)cc3)=NO[C@@H]2C1=O,99.3*,0,45.9,8.7,0.5,-7.6
CCOc1ccc(C(=O)N/N=C/c2ccc(-c3ccc(S(=O)(=O)Nc4ncccn4)cc3)o2)cc1,13.1,0.9,72.1*,39.5,0.3,-40.7
Cc1onc(-c2ccccc2Cl)c1C(=O)Nc1sc2c(c1C#N)CCC2,97.8*,0,100.0*,1.3,0,-0.9
O=C(CSc1nnnn1C1CC2CCC1C2)Nc1ccnc2ccccc12 (stereo unspecified),22.1,0.8,28.8,nt,0.7,nt
CCOC(=O)C1CCN(S(=O)(=O)c2cccc(-c3cn4cc(C)ccc4n3)c2)CC1,51.8*,0.5,29.7,-3.0,0.7,6.8
Cc1cc(Nc2ncc(Cl)cc2Cl)n[nH]1,70.6*,0.3,6.1,1.5,0.9,-3.6
Cc1ccc(C)c(S(=O)(=O)NCc2ccc(C(=O)N3CCC(Cc4ccccc4)CC3)cc2)c1,32.6,0.7,-29.6,-2.2,1.3,3.4
NC(=O)C1(N2CCCCC2)CCN(Cc2ccccc2Cl)CC1,79.9*,0.2,21.5,-3.6,0.8,8.9
SMILES,CYP2C19 inh,CYP2C19 activ,CYP2C9 inhib,sEH inhibitor,CYP2C9 act,sEH act
O=C(Nc1ccccc1C(=O)N1CCN(Cc2ccccc2)CC1)c1ccccn1,85.1*,0.1,67.2*,-0.1,0.3,3.1
CCNc1nc(Oc2ccc(C(=O)OC)cc2)nc(N(C)C)n1,nt,nt,nt,4.4,nt,-1.7
CCCCNc1ncnc2c1cnn2-c1ccccc1,88.8*,0.1,99.1*,-13.9,0,15.3
CCN(CC)C(=O)C1CCCN(Cc2ccc(OC)c(C)c2)C1 (stereo unspecified),19.1,0.8,-12.4,nt,1.1,nt
COC(=O)c1ccccc1NC(=O)c1ccc(-c2ccccc2F)o1,-7.1,1.1,-9.2,1.2,1.1,-3.0
c1ccc2sc(-c3ccc4c(c3)OCO4)nc2c1,8.7,0.9,2.3,-17.0,1,16.4
COc1ccc(C(=O)Nc2nncs2)cc1S(=O)(=O)N1CC(c2ccccc2)CC1=O (stereo unspecified),-0.5,1,84.2*,-4.9,0.2,3.8
CC(C)Oc1ccc(C(=O)NCc2ccco2)cc1,70.2*,0.3,12.0,-9.9,0.9,14.1
COc1ccc(S(=O)(=O)N(C)Cc2cccs2)cc1Br,96.4*,0,-35.7,-3.5,1.4,3.3
CC(C)c1[nH]c(=O)c(C#N)c2c1COC(C)(C)C2,16.7,0.8,-5.8,-13.4,1.1,13.9
C=CCc1c(C)nc(SCc2nc3ccccc3c(=O)[nH]2)[nH]c1=O,15.5,0.8,66.7*,12.1,0.3,-12.0
CCCCC(=O)Nc1cc(OC)c(NC(=O)C2CCCCC2)cc1OC,70.9*,0.3,98.8*,-6.2,0,8.4
CC(=O)N1CCC(=NNS(=O)(=O)c2ccc(C)c([N+](=O)[O-])c2)CC1,-3.7,1,-18.0,-13.2,1.2,14.8
Cc1cc(NC(=O)c2ccc(C)s2)n(-c2ccccc2)n1,75.7*,0.2,26.6,-3.7,0.7,3.4
COCCNS(=O)(=O)c1ccc2c(c1)n(C)c(=O)n2C,5.9,0.9,10.3,-7.6,0.9,8.6
Cc1ccc(NC(=O)CN(C)S(=O)(=O)c2cccc3cccnc23)cc1,41.1,0.6,77.8*,2.2,0.2,-1.6
C=CCn1c(SCC(=O)c2ccc(Cl)s2)nc2ccccc2c1=O,27.1,0.7,35.4,-7.6,0.6,5.7
Cc1ccc(NC(=O)Cc2nnc(SCC(=O)c3ccc(Br)cc3)n2C)cc1Cl,-8.8,1.1,11.5,6.6,0.9,-9.9
Cc1cc(NC(=O)c2cc3n(n2)C(C(F)(F)F)CC(c2ccco2)N3)no1 (stereo unspecified),13.3,0.9,51.1*,nt,0.5,nt
CCOC(=O)C1CCN(Cc2coc3c(Cl)cc(Cl)cc3c2=O)CC1,6.8,0.9,-80.2,1.1,1.8,-1.2
CCOC(=O)C1=C(C)N(C)C(=O)NC1c1ccc(C)s1 (stereo unspecified),30.7,0.7,8.1,5.4,0.9,-3.1
Cn1nc(C(F)(F)F)c(/C=N/OC(=O)c2ccccc2Cl)c1SCc1ccccc1Cl,68.4*,0.3,93.3*,-5.4,0.1,5.9
O=C(CCS(=O)(=O)c1ccc(Br)s1)N1CCc2ccccc21,24.3,0.8,-47.7,4.4,1.5,-4.2
CCOc1cc(CN2CCSCC2)ccc1O,-0.4,1,-16.7,nt,1.2,nt
CCOC(=O)c1sc2cc([N+](=O)[O-])cc(SCC(=O)OC)c2c1N,60.1*,0.4,87.3*,-0.1,0.1,-0.7

# Screening results from PubChem BioAssay.
